D1 PAM – enhances dopamine response at the human D1 receptor; P21728; HEK293 TREx D1 cells, calcium flux, dopamine EC20 potentiation; potentiation, % at 10 µM; 0.036% of 360,000 active; in the data active = potentiation above about 30%; also: 0% is about no effect
Target sequence (P21728 whole entry, looked up): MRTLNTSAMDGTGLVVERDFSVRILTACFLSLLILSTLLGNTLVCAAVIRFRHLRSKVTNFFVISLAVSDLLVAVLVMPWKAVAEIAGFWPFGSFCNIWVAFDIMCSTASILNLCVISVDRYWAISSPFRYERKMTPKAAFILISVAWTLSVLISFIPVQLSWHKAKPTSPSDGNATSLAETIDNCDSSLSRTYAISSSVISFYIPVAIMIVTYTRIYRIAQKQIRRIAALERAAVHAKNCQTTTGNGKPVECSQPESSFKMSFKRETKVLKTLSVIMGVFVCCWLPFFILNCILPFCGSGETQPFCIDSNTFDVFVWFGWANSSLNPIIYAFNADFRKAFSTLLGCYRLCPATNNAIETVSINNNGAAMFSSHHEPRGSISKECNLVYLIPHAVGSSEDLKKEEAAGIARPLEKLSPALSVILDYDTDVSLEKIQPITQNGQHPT
D1 ag – human D1 receptor agonism. HEK293 T-REx D1 cells, calcium flux, agonist mode. activation, % at 2 µM. 1% of 360,000 active; also: 0% is about no effect
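Tetracycline-induced HEK293 TREx D1 cells, force-coupled to calcium signalling, were dye-loaded with a no-wash calcium kit. Compound was pin-added after a 10 s baseline. Fluorescence was read kinetically at 1 cycle/s for 180 s, with calcium rises flagged as agonism.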
D1 antag – blocks dopamine activation of the human D1 receptor | P21728 | HEK293 TREx D1 cells, calcium flux, dopamine EC80; active compounds read low | activity change, negative = inhibition, % at 10 µM | 3.2% of 360,000 active; in the data active = activity change below about -30%; also: % is scaled to controls: 0 for no effect and ±100 for the full control effect
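Kinetic fluorescence of a calcium dye serves as the read-out. D1-expressing Hek293 Trex cells, induced overnight at 30 C, are exposed to compound for 180 s before an EC80 dopamine addition, then read 180 s further.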
TRHR enhancer – allosteric enhancers of human TRH receptor | TRHR cells, fluo-8 calcium fluorescence, EC20 TRH enhancement | enhancement, % at 2 µM | 0.66% of 360,000 active | AID 493056; in the data active = enhancement above about 30%; also: 0% is about no effect
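Enhancer read-out: after compound pinning and an initial kinetic agonist-mode read, an EC20 of TRH (10 nM final) was injected and fluo-8 calcium signal (Ex 480/Em 530) followed at 1 s/cycle for 100 cycles in TRHR-expressing cells.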
TRHR agonist – activates the human TRH receptor. 0.18% of 360,000 active. TRHR cells, calcium flux fluo-8, FDSS agonist mode. activation, % at 2 µM; also: 0% is about no effect
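Read-out: compound-evoked intracellular calcium rise in TRHR cells, fluo-8 dye, kinetic FDSS fluorescence at 1 s/cycle following a 10-cycle baseline. Cells cultured overnight before dye loading (30 min–1.5 h, RT).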
* = called active by the depositor; · = not tested or not shown; ! = repeats disagree. This is a sample that favours compounds with a hit; in the whole collection about 4.7% have one here. Rule as the data show it, unless noted: active = activation above about 30%; inactive = the rest.

SMILES | D1 PAM | D1 ag | D1 antag | TRHR enhancer | TRHR agonist
O=C(N/N=C/c1c(O)n(CCc2ccccc2)c(=O)[nH]c1=O)c1ccncc1 | 2 | -1 | -37* | 4 | 1
Cc1cccc(NC(=O)Cn2cc(C(=O)c3ccccc3)c3ccccc32)c1 | -3 | -2 | -5 | 6 | 0
COc1ccccc1N1CCN(CCc2ccccc2)CC1 | -7 | 3 | -47* | 5 | 0
CN1CCN(c2nc(Cl)ncc2F)CC1 | -11 | 4 | -32* | -2 | 1
COC(=O)C1=C(c2ccc(OC)c(OC)c2)C[C@@H]2CC[C@H]1N2C(=O)NC(C)C | 6 | -2 | -42* | 5 | 0
Cc1cccc(CN2CC=C(c3noc(CCC(=O)Nc4ccc(C)c(F)c4)n3)CC2)c1 | -2 | 11 | -13 | -2 | 0
CCN(CC)c1ccc(N=Cc2c(O)n(-c3ccccc3)c(=O)[nH]c2=O)cc1 | -1 | 86* | -1 | 4 | -1
CC(=O)OCC[N+](C)(C)C | 2 | 46*! | 17 | -4 | 36*
O=c1c2ccccc2nc(/C=C/c2cccc3ccccc23)n1-c1ccccc1Cl | -1 | 1 | -17 | -6 | 0
Cc1cc(C=C(C#N)C#N)ccc1N1CCCC1 | -5 | 51* | -6 | 1 | 16
CCOc1ccc(CN(CCc2ccc3c(c2)OCO3)Cc2ccc(CC)cc2)cc1 | -1 | 3 | 4 | 1 | 0
CN1C[C@H](CO)C=C2c3cccc4[nH]cc(c34)C[C@H]21 | -5 | 23 | -76* | 2 | -1
CCN(CC)c1ccc(N=Cc2c(O)n(Cc3ccccc3)c(=O)[nH]c2=O)cc1 | -4 | 37*! | -5 | 4 | -1
CCCCc1ccc(NC(=O)c2cccn(Cc3ccc(Cl)cc3)c2=O)cc1 | -1 | 4 | 12 | 2 | 1
O=C(Nc1ccccc1C(F)(F)F)c1cccn(Cc2ccccc2)c1=O | 0 | 3 | · | 0 | 1
Cc1ccccc1CN1C(=O)C(C)N=C(c2ccccc2)c2ccccc21 (stereo unspecified) | -5 | 2 | -8 | -4 | -1
Cc1cc(NC(=O)c2cccn(Cc3cccc([N+](=O)[O-])c3)c2=O)no1 | 0 | 1 | · | -18 | 0
CC(C)[C@@]1(NC(=O)[C@@H]2C[C@@H]3c4cccc5[nH]cc(c45)C[C@H]3N(C)C2)O[C@@]2(O)[C@@H]3CCCN3C(=O)[C@H](Cc3ccccc3)N2C1=O | -6 | 29 | -68* | 3 | 6
O=C1NC(=O)N(c2ccccc2F)C(=O)/C1=C/c1ccc(Sc2nc3ccccc3[nH]2)o1 | 5 | 116* | -10 | 5 | 41*
CC(C)[C@H]1C(=O)O[C@H](C(C)C)C(=O)N(C)[C@@H](C(C)C)C(=O)O[C@H](C(C)C)C(=O)N(C)[C@@H](C(C)C)C(=O)O[C@H](C(C)C)C(=O)N1C | -3 | 53* | -33* | -10 | 3
O=c1[nH]c2ccccc2c(=O)n1-c1ccc(Cl)c(Cl)c1 | -2 | -1 | -1 | 1 | -1
Cc1ccc(-c2nn3c(=O)cc(CN4CCN(C(=O)COc5ccc(C)c(C)c5)CC4)nc3s2)cc1 | -1 | -2 | 6 | 2 | 0
CCOc1ccc(-n2c(O)c(C=Nc3ccc(N(CC)CC)cc3)c(=O)[nH]c2=O)cc1 | -4 | 17 | 1 | 2 | 22
COc1ccc(-c2nc(CN3C(=O)CN=C(c4ccccc4Cl)c4cc(Cl)ccc43)c(C)o2)cc1OC | 1 | 1 | 10 | -10 | 0
Cc1ccccc1CN1CCN(Cc2ccccc2)CC1 | -8 | 1 | 12 | 4 | -1
SMILES | D1 PAM | D1 ag | D1 antag | TRHR enhancer | TRHR agonist
CC(C)(C)P(=O)(N1CCOCC1)N1CCOCC1 | 0 | 3 | -4 | -8 | 1
CCC(=NCCOc1ccc(Cl)cc1)c1c(O)n(C)c(=O)n(C)c1=O | -9 | 8 | -42* | -2 | 1
Cc1cccc(NP(=O)(Oc2ccccc2F)Oc2ccccc2F)c1 | 1 | 8 | 7 | 2 | 0
OC(CN1CC=C(c2ccccc2)CC1)c1ccccc1 (stereo unspecified) | -2 | 4 | -11 | 35* | 1
COC(=O)C1=C(c2cccc(C#N)c2)C[C@@H]2CC[C@H]1N2C(=O)NC1Cc2ccccc2C1 | -5 | 1 | -41* | -5 | 0
O=P(Nc1cccc(F)c1)(Oc1ccccc1F)Oc1ccccc1F | -6 | 2 | -37* | 9 | 1
CC(=O)Nc1cc(C(=O)N2CCC3(CC2)OCCO3)ccc1S(=O)(=O)c1ccc(Cl)cc1 | -3 | 2 | -87* | 5 | 0
Cc1cccc(-n2c(/C=C\c3cccc(Br)c3)nc3ccccc3c2=O)c1 | -1 | -4 | 1 | 0 | 0
CCOc1ccc(CN(CCc2ccc3c(c2)OCO3)Cc2cc(OC)ccc2O)cc1 | -3 | 1 | -26 | -2 | 0
O=c1[nH]c(=O)n(-c2ccccc2)c(O)c1/C=C/C=Nc1ccccc1 | -3 | 21 | -3 | 3 | 15
O=C(Nc1ccc(Cl)cc1C(=O)c1ccccc1Cl)c1ccco1 | -7 | 2 | -39* | 1 | 1
CN1CCc2nc(SCc3ccccc3Br)c(C#N)cc2C1 | -1 | 2 | -35* | -3 | 2
CC(C)[C@@]1(NC(=O)[C@@H]2C=C3c4cccc5[nH]cc(c45)C[C@H]3N(C)C2)O[C@@]2(O)[C@@H]3CCCN3C(=O)[C@H](Cc3ccccc3)N2C1=O | 1 | 27 | -1 | 4 | 3
COc1cc(/C=C/c2nc3ccccc3c(=O)n2-c2ccc(Br)c(C)c2)ccc1O | 0 | 17 | 0 | -12 | 16
Cc1cccc(CSc2nc3c(cc2C#N)CN(C)CC3)c1 | -3 | 1 | -4 | -2 | 1
Cn1c2ccccc2c2cnn(CC(=O)N3CCC4(CC3)OCCO4)c(=O)c21 | -1 | 0 | -31* | -5 | 0
COC(=O)C1=C(c2cccc3c2S(=O)(=O)c2ccccc2-3)C[C@@H]2CC[C@H]1N2C(=O)N1CCc2cc(OC)c(OC)cc2C1 | -3 | 4 | -48* | 2 | 0
COc1ccc(NC(=O)CCc2nc(C3=CCN(Cc4cccc(Cl)c4)CC3)no2)cc1OC | -2 | 8 | -9 | -2 | 0
O=c1[nH]c(=O)n(Cc2ccc(F)cc2)c(O)c1C=Nc1ccc(Cl)cc1 | -5 | 3 | -1 | -7 | 1
O=C(CN1C(=O)CN=C(c2ccccc2)c2ccccc21)Nc1cccc(C(F)(F)F)c1 | 8 | 6 | -14 | 0 | 1
O=C(Cn1ncc2c3ccccc3n(Cc3cccc(Cl)c3)c2c1=O)N1CCC2(CC1)OCCO2 | 6 | 7 | 1 | 4 | 1
COC(=O)C1=C(c2ccc(C(C)=O)cc2)C[C@@H]2CC[C@H]1N2C(=O)NCc1ccc(C(F)(F)F)cc1 | -2 | 48* | -41* | 0 | 7
S=C=Nc1cccc(C2(N3CCCCC3)CCCCC2)c1 | -7 | 4 | -91* | 4 | -1
COC(=O)C1=C(c2ccc(F)cc2OCc2ccccc2)C[C@@H]2CC[C@H]1N2C(=O)NCCOc1ccc(OC)cc1 | -4 | 3 | -2 | -10 | 1

Assay outcomes as filed in PubChem.
